In the library only some 2.6% were active in any assay of this set; here they are far more common.
MLLE-PAM2 inh: blocks PAM2 peptide binding to the PABP1 MLLE domain; P11940; GST-MLLE / FITC-PAM2 fluorescence polarization; inhibition, % at 20 µM; hit rate 0.36% among 360,000; AID 588489; in the data active = inhibition above about 35%, passing the limit was not always enough;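 note: plate controls were DMSO wells with GST-MLLE for no effect and wells lacking GST-MLLE protein for full effect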
Target sequence (P11940 whole entry, looked up, the tested form may be a part): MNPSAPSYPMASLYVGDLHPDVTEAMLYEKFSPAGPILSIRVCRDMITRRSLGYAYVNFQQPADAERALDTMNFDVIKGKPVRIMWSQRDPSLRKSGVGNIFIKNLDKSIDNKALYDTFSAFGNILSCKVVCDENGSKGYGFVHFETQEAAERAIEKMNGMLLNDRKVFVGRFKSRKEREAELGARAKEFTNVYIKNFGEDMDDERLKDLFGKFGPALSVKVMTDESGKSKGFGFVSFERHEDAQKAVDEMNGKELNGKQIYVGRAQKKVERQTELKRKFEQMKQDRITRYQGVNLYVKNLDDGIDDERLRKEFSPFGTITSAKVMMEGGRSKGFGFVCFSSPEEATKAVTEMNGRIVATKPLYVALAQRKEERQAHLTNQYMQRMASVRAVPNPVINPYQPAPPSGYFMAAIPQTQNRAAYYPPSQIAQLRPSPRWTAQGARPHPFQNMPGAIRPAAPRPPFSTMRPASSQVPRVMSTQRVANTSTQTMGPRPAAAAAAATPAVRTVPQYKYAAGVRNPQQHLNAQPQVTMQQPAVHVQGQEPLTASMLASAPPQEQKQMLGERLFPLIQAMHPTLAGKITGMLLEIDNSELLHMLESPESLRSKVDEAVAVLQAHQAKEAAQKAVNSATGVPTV
PABP FP inh: PABP-poly(A) binding inhibition; PABP-poly(A) RNA binding, fluorescence polarization; calls only at 35 µM; hit rate 1% among 290,000; AID 2014;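 note: calls also rest on retests at 20 µM and on dose response follow-up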
eIF4H FP inh: inhibitors of RNA binding by human eIF4H; eIF4H fluorescence polarization binding assay; inhibition, % at 35 µM; hit rate 0.94% among 290,000; Q15056;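 note: calls also rest on retests at 20 µM and on dose response follow-up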
APOBEC3G inh: APOBEC3G (human) deaminase inhibition. inhibition, % at 20 µM. recombinant A3G, ssDNA deamination FAM/TAMRA fluorescence. Q9HC16. hit rate 0.28% among 330,000;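 active = inhibition of at least 40% at 20 µM, with no more than 30% in the related APOBEC3A deaminase screen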;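 note: plate controls were DMSO wells with A3G for no effect and wells lacking A3G enzyme for full effect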
PHOSPHO1 block: blocks human PHOSPHO1 phosphatase activity. recombinant PHOSPHO1, absorbance phosphatase assay. inhibition, % at 13.3 µM. hit rate 1.1% among 290,000; in the data active = inhibition above about 60%
A3A deaminase: human APOBEC3A DNA deaminase inhibition | inhibition, % at 20 µM | recombinant A3A, FAM/TAMRA ssDNA deamination fluorescence | hit rate 0.41% among 330,000;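 active = at least 40% inhibition at 20 µM here, with at most 30% in a related deaminase screen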;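 note: plate controls were A3A with DMSO for no effect and wells lacking A3A enzyme for full effect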
APOBEC3A confirm: APOBEC3A (human) deaminase inhibition, confirmed. inhibition, % at 20 µM. recombinant A3A, ssDNA deaminase UDG fluorescence assay. hit rate 63% among 1,400. shares compounds with A3A deaminase;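 active = inhibition reaching a set limit, 80% of the first screen's cutoff, at 20 µM in any replicate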;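 note: plate controls were DMSO wells with A3A for no effect and wells lacking A3A enzyme for full effect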
UDG A3A counter: counter-screen for APOBEC3A inhibitors: UDG; inhibition, % at 20 µM; 1,000 tested, under 10 active; UDG counterscreen, FAM/TAMRA uracil oligo fluorescence; shares compounds with A3A deaminase
Numbers without * were called inactive; i = inactive; ? = inconclusive; . = not tested or not shown; + = active, no number. Unless noted, the rule behind the calls is not given here.

SMILES	MLLE-PAM2 inh	PABP FP inh	eIF4H FP inh	APOBEC3G inh	PHOSPHO1 block	A3A deaminase	APOBEC3A confirm	UDG A3A counter
O=C(O)c1ccccc1Nc1ccccc1C(=O)O	2	i	7	-7	52	8	.	.
CC(=O)OCC(=O)C1(O)CCC2C3CCC4=CC(=O)CCC4(C)C3(F)C(O)CC21C (centres undefined)	11	.	.	.	.	.	.	.
CC(O)/C=C/c1cccc[n+]1C (centres undefined)	-117	+	14	27	84*	60*	80*	6
Cc1cccc(NC(=O)/C(C#N)=C\c2cn(CC(=O)O)c3ccccc23)c1	8	i	-5	26	12	53*	17	.
CCc1ccc(Nc2nnc(SCC(=O)Nc3sccc3C(N)=O)s2)cc1	-75	i	-10	-8	15	-1	.	.
C[n+]1ccccc1/C=C1\Sc2ccccc2N1CCO	-127	.	.	22	29	98*	92*	-3
O=C(CC(=O)c1cccc([N+](=O)[O-])c1)Nc1ccccc1Cl	8	i	1	2	3	1	.	.
COC(=O)/C=C1/S/C(=N/NC(=O)c2ccccc2C)NC1=O	6	i	9	-7	20	53*	2	-2
C=CCn1c(SCc2cccc(OC)c2)nnc1-c1ccncc1	-4	i	-8	-8	19	1	.	.
Cc1cccc(N2CCN(C(=O)CCS(=O)(=O)c3ccc(Br)cc3)CC2C)c1 (centres undefined)	-10	i	74	18	-12	45*	29	.
COc1ccc(S(=O)(=O)N(C)C(C)CCc2ccco2)cc1 (centres undefined)	2	i	9	-7	26	1	.	.
COc1cc(C(=O)NCc2ccco2)cc(OC)c1OC	-34	i	11	4	-2	1	.	.
CCOc1ccc(CC(=O)Nc2ccc(NC(=O)c3ccco3)cc2)cc1OCC	11	i	-4	.	40	.	.	.
O=C(NC(=S)Nc1cccc2cc(O)ccc12)c1ccco1	38	i	1	-1	16	1	.	.
COc1cccc(CN(C)C(=O)CCNC(=O)c2ccc(Br)cc2)c1	9	i	1	3	33	-6	.	.
CNC(=S)N/N=C/c1ccc(-c2ccc(Cl)c([N+](=O)[O-])c2)o1	22	i	-4	-2	17	-3	.	.
CC(=O)c1ccccc1NS(=O)(=O)c1cccc2nsnc12	10	i	49	8	20	41*	29*	2
CCCc1nc2ccccc2c(C(=O)N(CC)CC(=O)NCc2cccs2)c1CC	-65	.	.	5	.	50*	2	.
O=C1/C(=C/c2ccco2)SC(=S)N1CC1CCCO1 (centres undefined)	5	i	74*	19	4	56*	26*	3
CCOc1ccccc1NC(=O)CSc1nnc(C2CC2)n1CC	2	i	4	5	36	-5	.	.
COCCn1c(Br)nc2c1c(=O)n(C)c(=O)n2C	5	i	-11	-1	48	48*	1	8
COc1ccc(N(Cc2cc3cc(C)ccc3[nH]c2=O)C(C)=O)cc1	-8	i	-7	-4	52	47*	-3	0
Cc1nn(CC(=O)Nc2ccc(Cl)cn2)c(C)c1[N+](=O)[O-]	4	i	-2	-5	-2	-1	.	.
CCOc1cc(N2CCOCC2)c(OCC)cc1NC(=O)c1c(C)noc1C	-61	.	.	6	.	43*	8	.
O=C1/C(=C/c2ccco2)SC(=S)N1C1CCS(=O)(=O)C1 (centres undefined)	35	+	99	18	-67	47*	52*	.
SMILES	MLLE-PAM2 inh	PABP FP inh	eIF4H FP inh	APOBEC3G inh	PHOSPHO1 block	A3A deaminase	APOBEC3A confirm	UDG A3A counter
Cc1ccc(NC2CCCN(C(=O)CCn3nccc3C)C2)cc1C (centres undefined)	1	i	6	17	-1	-2	.	.
CCc1cc(C(=O)c2ccc(OC)cc2)c(N)s1	28	i	-3	-13	2	-6	.	.
C/C=C/c1ccc(OCCCNCC(C)O)c(OC)c1 (centres undefined)	12	i	-3	-4	-2	1	.	.
Cc1cc(=O)oc(C)c1C(=O)Nc1ccc2nsnc2c1	-3	i	6	0	-32	-5	.	.
O=C(/C=C/c1ccco1)N1CCN(S(=O)(=O)c2ccccc2)CC1	-3	.	.	14	.	41*	29	.
O=C(CC12CCC(CC1)C2)NCc1ccc2c(c1)OCO2	2	i	4	-3	3	44*	-4	-1
CCOC(=O)c1c(NC(=O)c2ccc(N3C(=O)[C@@H]4[C@H](C3=O)[C@H]3C=C[C@@H]4C3)cc2)sc2c1CC(C)CC2 (some centres undefined)	-7	i	-3	-5	-30	91*	6	6
CCN(CC)CCOC(c1ccccc1)c1ccc(C)cc1 (centres undefined)	4	i	-4	1	-7	8	.	.
CCSc1nc2ccc(N3C(=O)C4C5C=CC(C5)C4C3=O)cc2s1 (centres undefined)	-88	i	2	5	6	60*	20	.
Cc1ccc(OCC(=O)NC(=S)Nc2cccc(NC(=O)c3ccc(Cl)cc3Cl)c2)cc1	16	i	5	-1	-4	-1	.	.
Cc1cccc(-c2n[nH]c(=S)n2C)c1	-4	i	-8	36	-32	-12	.	.
Cc1ccc2[nH]cc(/C=C/c3cc[n+](C)cc3)c2c1	-36	?	?	-14	-29	49*	67*	-8
Cn1cccc1/C=N/n1c(-c2ccc(C(C)(C)C)cc2)n[nH]c1=S	-52	i	12	3	-43	0	.	.
COc1ccncc1-c1ccc(C2=CC(=O)CC(C)(C)C2=O)cc1	2	.	.	.	.	.	.	.
O=C(CN(c1ccccn1)S(=O)(=O)c1ccccc1)N/N=C/c1cccc([N+](=O)[O-])c1	-76	i	-2	4	-2	44*	15	.
Cc1ccc(/C=C/S(=O)(=O)NCC(=O)OCC(=O)Nc2c(F)cccc2F)cc1	-100	.	.	11	.	55*	1	.
S=c1[nH]nc(Cc2n[nH]c(=S)n2-c2ccccc2)n1-c1ccccc1	5	i	12	-3	11	-4	.	.
COc1ccc2c(/C=C/c3cc[n+](C)cc3)c[nH]c2c1	-155	i	-11	12	22	45*	61*	3

Screening data: PubChem BioAssay, Sanford-Burnham Center for Chemical Genomics
